An excerpt weighted towards active compounds, which were near 19% of everything screened.
HT1080-NT tox = kills 2HG-producing HT-1080-NT fibrosarcoma cells | HT-1080-NT fibrosarcoma viability, CellTiter-Glo ATP luminescence, 48 h | Potency, µM (series often up to 46.1 µM), without a hit: at the highest dose activity, negative = less viability, actives largely listed as cytotoxic | 360,000 compounds, 1.6% hits | AID 686970;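 also: NT is the 2HG producing partner of a matched IDH1 knockdown line; potency is read from the fitted curve at half-maximal effect; 0% = DMSO-treated cells and -100% = media-only wells without cells; nearly all actives have a fitted effect of over 55% in size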
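Viability of the 2HG-overproducing fibrosarcoma line after 48 hours of compound exposure at 37 degrees C was determined by luminescence with CellTiter-Glo, and concentration-effect curves were then fitted and categorized.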
HT1080 IDH1KD tx = HT-1080 IDH1 knockdown cell toxicity (counter line). HT-1080 IDH1 knockdown viability, ATP luminescence, 48 h. 360,000 compounds, 2% hits. Potency, µM (series often up to 46.1 µM), for the others: at the top dose activity, negative = toxicity, usual class: cytotoxic. AID 686971;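 also: potency is read from the fitted curve at half-maximal effect; 0% = DMSO wells and -100% = cell-free medium wells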
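CellTiter-Glo luminescence after 48 h compound exposure at 37 degrees C of IDH1-knockdown HT-1080 cells in 5% FBS RPMI. %Activity scaled between DMSO wells and cell-free media wells, with curves fitted and assigned curve classes.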
DT40 TDP1 no CPT = qHTS for Inhibitors of human tyrosyl-DNA phosphodiesterase 1 (TDP1): qHTS in cells in absence of CPT; DT40 Tdp1-/- hTDP1 cells, no CPT, ATP luminescence, 48 h; Potency, µM (series often up to 46.2 µM), for inactives: top-dose activity change, negative = growth inhibition, actives largely listed as inhibitors; 420,000 compounds, 15% hits; AID 686978, 2013; also: potency is read from the fitted curve at half-maximal effect; nearly all actives have a fitted effect of over 55% in size
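Cells were dispensed at 400 per well, compounds added by pin tool, plates incubated ≥48 hr at 37 °C, then CellTiter-Glo added for 30 min at room temperature before luminescence reading. Line: DT40 Tdp1-/- complemented with hTDP1; camptothecin omitted.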
IL-1B inflam inh = inhibitors of inflammasome signaling (IL-1 beta secretion); activity change, % at 57.5 µM; THP-1 LPS/ATP IL-1B secretion, AlphaLISA, 16 h; active compounds read low; 360,000 compounds, 4.7% hits; in the data active = activity change below about -50%; inconclusive = mostly about -30% to -49%
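THP-1 cells pretreated 1 hr with compounds (up to 57.5 uM final), then stimulated with LPS (250 ng/mL final) plus ATP (1.25 mM final); secreted IL-1B measured by AlphaLISA after 16 hr, decreased signal indicating inhibition.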
TDP1 cell CPT = DT40-hTDP1 cell growth loss with CPT; chicken DT40 Tdp1-/-;hTDP1 cells + 20 nM CPT, ATP luminescence, 48 h; Potency, µM (highest dose often 46.2 µM), inactives show at the highest dose activity change, negative = growth inhibition, actives largely listed as inhibitors; 420,000 compounds, 12% hits; also: potency is read from the fitted curve at half-maximal effect; nearly all actives have a fitted effect of over 55% in size
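Chicken DT40 Tdp1-/- cells stably complemented with human TDP1 were seeded at 400 cells/well in medium containing 20 nM camptothecin, exposed to pin-transferred compounds, and grown at 37 °C for at least 48 hr. Viability was read as ATP luminescence.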
Active calls of the source: *; [ ] = remark or other dose. Unless noted, calls follow the shape of the dose curve; as a rule, active = well fitted curve in the direction sought with a large enough effect; inconclusive = small, poorly fitted or top-dose-only effect, or another doubt; inactive = no such curve, though single readings can be large; an effect the other way counts as inactive or inconclusive. Unless noted, % is scaled to controls: 0 for no effect and ±100 for the full control effect.

What do the screens show for `Cc1ccc(-n2ncc3c(NCc4ccco4)ncnc32)cc1C`?
HT1080-NT tox: 28.6%; HT1080 IDH1KD tx: 24.4%; DT40 TDP1 no CPT: 7.5%; IL-1B inflam inh: 0.0; TDP1 cell CPT: 10.0%

What do the screens show for `O=C(N/N=C/c1ccc(OC(=O)c2ccccc2)cc1)c1cccc(O)c1`?
HT1080-NT tox: -15.9%; HT1080 IDH1KD tx: 0.0%; DT40 TDP1 no CPT: 16.4µM*; IL-1B inflam inh: -8.0; TDP1 cell CPT: inconclusive

Results for COC(=O)CCCCCCCCCC[N+]1(C)CCCCC1 ?
HT1080-NT tox: -0.3%; HT1080 IDH1KD tx: 11.4%; DT40 TDP1 no CPT: -28.6%; IL-1B inflam inh: 24.4; TDP1 cell CPT: 9.2%

What do the screens show for `COc1cccc(-n2nc(-c3ccnn3-c3cccc(Cl)c3)c(=O)n(C)c2=O)c1`?
HT1080-NT tox: -3.6%; HT1080 IDH1KD tx: -0.1%; DT40 TDP1 no CPT: 16.4µM*; IL-1B inflam inh: inconclusive; TDP1 cell CPT: 23.1µM*

Results for Fc1cccc(Cl)c1CSc1nnc(CN2CCOCC2)n1-c1ccccc1 ?
HT1080-NT tox: 10.5%; HT1080 IDH1KD tx: 0.8%; DT40 TDP1 no CPT: inconclusive; IL-1B inflam inh: -16.0; TDP1 cell CPT: inconclusive

What do the screens show for `Cc1ccc(Nc2[nH]c(=O)c3ccccc3c2C(=O)c2ccccc2)cc1`?
HT1080-NT tox: 9.5%; HT1080 IDH1KD tx: 4.1%; DT40 TDP1 no CPT: -13.1%; IL-1B inflam inh: 21.2; TDP1 cell CPT: -3.6%

What do the screens show for `Cc1ccccc1-c1cc(C(=O)NCc2ccco2)n(CC2CC(c3cccnc3)=NO2)n1` (stereo not given)?
HT1080-NT tox: inconclusive; HT1080 IDH1KD tx: inconclusive; DT40 TDP1 no CPT: 20.6µM*; IL-1B inflam inh: -4.2; TDP1 cell CPT: 18.4µM*

How did COc1ccc(-c2cn[nH]c2-c2ccc(OCc3ccc(F)cc3)cc2O)cc1OC do in these assays?
HT1080-NT tox: -27.9%; HT1080 IDH1KD tx: 18.4µM*; DT40 TDP1 no CPT: 23.1µM*; IL-1B inflam inh: -88.4*; TDP1 cell CPT: 20.6µM*

Results for CCN(c1ccccc1)c1ccc2cc(S(=O)(=O)N3CCCC3)ccc2n1 ?
DT40 TDP1 no CPT: 20.6µM*; TDP1 cell CPT: 25.9µM*

How did COC(=O)CN1C(=S)N(c2ccc(F)cc2)C(=O)C1CC(=O)Nc1ccc(OC)cc1 (stereo not given) do in these assays?
HT1080-NT tox: 11.4%; HT1080 IDH1KD tx: -0.7%; DT40 TDP1 no CPT: 6.3%; IL-1B inflam inh: -1.2; TDP1 cell CPT: -11.0%

Results for COC(=O)c1ccc(NC(=O)CCn2cnnn2)cc1 ?
DT40 TDP1 no CPT: 6.9%; TDP1 cell CPT: 5.2%

What do the screens show for `Cc1ccc2nc(N/N=C/c3ccco3)cc(C)c2c1`?
HT1080-NT tox: -8.3%; HT1080 IDH1KD tx: -1.1%; DT40 TDP1 no CPT: 10.3µM*; IL-1B inflam inh: -55.9*; TDP1 cell CPT: 8.2µM*

What do the screens show for `CCCCCCC(=O)N=Nc1c(O)[nH]c2ccc([N+](=O)[O-])cc12`?
HT1080-NT tox: 4.8%; HT1080 IDH1KD tx: 15.2%; DT40 TDP1 no CPT: inconclusive; IL-1B inflam inh: 34.4; TDP1 cell CPT: inconclusive

Results for CCc1nc2c(OCC3CCCCC3)cccn2c1N(C)C(=O)c1ccc(C)cc1 ?
HT1080-NT tox: inconclusive; HT1080 IDH1KD tx: inconclusive; DT40 TDP1 no CPT: 14.6µM*; IL-1B inflam inh: -14.0; TDP1 cell CPT: 20.6µM*

What do the screens show for `Cc1cc(C)c(C)c(S(=O)(=O)NCc2ccc(C(=O)N3CCCCC3)cc2)c1C`?
HT1080-NT tox: -15.1%; HT1080 IDH1KD tx: -0.5%; DT40 TDP1 no CPT: inconclusive; IL-1B inflam inh: -4.4; TDP1 cell CPT: -23.2%

Results for c1ccc2[nH]c(CCCCc3nc4ccccc4[nH]3)nc2c1 ?
HT1080-NT tox: -13.1%; HT1080 IDH1KD tx: -7.1%; DT40 TDP1 no CPT: -15.0%; IL-1B inflam inh: 13.2; TDP1 cell CPT: inconclusive

From PubChem
